Out of some 340,000 compounds screened, about 1,400 (0.41%) were called active.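 Rule for the calls: active = response above a set limit, near 3 SD of response in nonfluorescent compounds (cut at about 42% in these data); inactive = the rest.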 The sample as a whole holds a higher share of actives than the screen did.

Sequence of Beta-2 adrenergic receptor (Homo sapiens) (P07550 whole entry, looked up): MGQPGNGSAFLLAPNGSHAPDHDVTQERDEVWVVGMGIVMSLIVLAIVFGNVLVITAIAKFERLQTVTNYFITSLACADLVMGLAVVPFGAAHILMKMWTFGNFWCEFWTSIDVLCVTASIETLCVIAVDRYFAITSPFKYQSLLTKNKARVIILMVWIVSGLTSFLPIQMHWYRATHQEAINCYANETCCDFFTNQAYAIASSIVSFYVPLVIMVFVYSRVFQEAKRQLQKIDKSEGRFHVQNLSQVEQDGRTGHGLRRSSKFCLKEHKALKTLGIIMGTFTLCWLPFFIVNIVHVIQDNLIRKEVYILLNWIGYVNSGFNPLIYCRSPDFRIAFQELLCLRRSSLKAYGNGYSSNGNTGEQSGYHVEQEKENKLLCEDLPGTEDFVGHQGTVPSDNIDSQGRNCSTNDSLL

This assay has as its target Beta-2 adrenergic receptor (Homo sapiens) (UniProt P07550). Kind of assay: beta2AR agonists driving receptor internalization, primary screen, cell-based, FAP fluorogen, flow cytometry (AID 504454). The note with it: Am2.2-beta2AR cells, active compounds read high, concentration not given here.
With `CS(=O)(=O)NCc1ccc(C(=O)NCc2ccccc2)cc1`, the response is -3.96% (inactive).

With `CC(C)(CSc1nncn1/N=C/c1ccco1)NS(=O)(=O)c1ccc(Cl)cc1`, the response is 45.9% (active).

`Cc1ccc(S(=O)(=O)N(CC(=O)NN=C2CCN(C)CC2)c2ccc(F)cc2)cc1`: the response is -3.48% (inactive).

In the case of `O=C1C(=O)N(CC2COc3ccccc3O2)c2ccccc21` (configuration not stated), the response is 45.6% (active).

On to `COc1ccc(CCOC2OC(CO)C(OC(=O)/C=C/c3ccc(O)c(OC)c3)C(O[C@H]3O[C@@H](C)[C@H](O)[C@@H](O)[C@H]3O)C2O)cc1O` (some centres not stated), for which the response is 1.58% (inactive).

`N#CC1(NC(=O)COc2ccc3oc4ccccc4c3c2)CCCCC1`: the response is -4.35% (inactive).

Regarding `Cc1ccc(S(=O)(=O)NCCc2nnc3ccc(SCc4cccnc4)nn23)cc1`, the response is -8.28% (inactive).

Consider `c1ccc(CC2CCN(c3nc4ccccc4n4cnnc34)CC2)cc1`, for which the response was 68% (active).

As for `COc1ccc(CCNC(=O)CCc2ccccc2O)cc1OC`, the response is 0.69% (inactive).

In the case of `CCCCN(CC)C(=O)C1CCCN(S(=O)(=O)c2cccc3nsnc23)C1` (configuration not stated), the response was -4.41% (inactive).

Consider `COc1cc(/C=C2/C(=O)ON=C2C)ccc1OCc1cccc(F)c1`, for which the response was 105% (active).

`CCCN(CCc1ccccc1)C1CCc2c(O)cccc2C1` (configuration not stated): the response was 56.8% (active).

Take `CCCOc1ccc(/C=N/NC(=O)C2CC2)c(OCCC)c1`: the response is -16.2% (inactive).

As to `NC(N)=N/N=C/c1ccc(OCc2ccc(Cl)cc2Cl)cc1`, the response is 59.6% (active).

`C#CCOc1ccc(/C=C2/C(=O)ON=C2C)cc1OCC`: the response is -1.93% (inactive).

For `CC[n+]1cc(C)ccc1/C=C/c1ccc(N(C)C)cc1`, the response was -468% (inactive).

With `O=C(/C=C/c1ccco1)NC(=S)N1CCCCC1`, the response is 88.5% (active).

As for `Cc1nn(Cc2ccccc2)c(C)c1C(=O)N1CCN(CC(=O)Nc2ccccc2Cl)CC1`, the response was 4.22% (inactive).

With `Cc1ccc(SCC(=O)N2CCN(c3ccc(F)cc3)CC2)cc1`, the response was -23.7% (inactive).

Regarding `O=C(O)CCn1c(O)c(C=C2N=c3ccccc3=N2)sc1=S`, the response is -0.19% (inactive).

In the case of `CC(=O)Nc1ccc(N2C(=O)CC(Sc3nccc(C)n3)C2=O)cc1` (configuration not stated), the response was 1.18% (inactive).

`NC(=O)c1ccsc1NC(=O)COC(=O)Cc1n[nH]c(=O)c2ccccc12`: the response is -0.52% (inactive).

Take `CCOC(=O)c1c(-c2ccccc2)oc2ccc(OCC(=O)NN)cc12`: the response was 27.5% (inactive).

Consider `CSc1ccc(S(=O)(=O)NCC(=O)OCC(=O)NC2(C#N)CCCCC2)cc1[N+](=O)[O-]`, for which the response was 5.12% (inactive).

Regarding `O=C(NCCCn1ccnc1)Nc1ccc(Cl)cc1Cl`, the response was -0.95% (inactive).

Regarding `Cc1ccn2cc(-c3nonc3C)cc2c1`, the response is 15.2% (inactive).

Regarding `CC(C)(C)OC(=O)N1CCC(NC(=O)c2[nH]cnc2C(=O)N[C@@H](Cc2ccccc2)C(=O)OCc2ccccc2)CC1`, the response is 78.6% (active).

In the case of `NC(=O)C1(N2CCCC2)CCN(Cc2ccccc2)CC1`, the response was -1.07% (inactive).

Consider `O=C(N/C(=C/c1ccc(Cl)cc1)C(=O)N1CCCCC1)c1ccco1`, for which the response is 6.34% (inactive).

On to `C#CCOCCOCCOCCNc1nc(N2CCN(C(=O)[C@H](CCC(=O)O)n3cc(CN)nn3)CC2)nc(N2CCN(C(=O)[C@H](CCC(=O)O)n3cc(CN)nn3)CC2)n1`, for which the response was -3.45% (inactive).

On to `C=CCNC(=O)COC(=O)c1ccccc1C(=O)N(C)C1CCCCC1`, for which the response is 2.56% (inactive).

With `COc1ccc(CS(=O)/C(Cl)=C(/Cl)C(=O)Nc2ccc(OC)nc2)cc1` (configuration not stated), the response was 52.3% (active).

On to `CC(=O)Nc1ccc(Nc2c([N+](=O)[O-])cc(S(C)(=O)=O)cc2[N+](=O)[O-])cc1`, for which the response is 2.64% (inactive).

Consider `COc1ccc(C2CC(c3cccs3)Nc3nnnn32)cc1` (configuration not stated), for which the response was 12.6% (inactive).

Turning to `COc1ccc(C[C@H]2CN3C(=NC[C@H]3C)N2CCNC(=O)CCC2CCCCC2)cc1`, the response was 8.82% (inactive).

Regarding `O=S(=O)(Cc1cc(Sc2ccccc2)nc(-c2ccccc2)n1)c1ccccc1`, the response is 7.22% (inactive).

In the case of `CCOc1cc(C)c(S(=O)(=O)NCc2ccccn2)cc1C`, the response was -7.14% (inactive).

On to `Cc1nn(-c2ccccn2)c2c1C(c1ccncc1)C1=C(CC(C)(C)CC1=O)N2` (configuration not stated), for which the response was -12.9% (inactive).

Consider `CC(=O)Nc1ccc(S(=O)(=O)N(C)c2nc3ccccc3nc2Cl)cc1`, for which the response was 0.46% (inactive).

Turning to `O=C(O)CCCn1cc(NC(=O)COc2cccc(Cl)c2)cn1`, the response is 15.6% (inactive).

Consider `CC(=O)Nc1ccc(NC(=O)C(C)OC(=O)c2ccccc2C(=O)c2ccc(Cl)c([N+](=O)[O-])c2)cc1` (configuration not stated), for which the response is 20.8% (inactive).

Consider `C/C(=N\N)c1c(-c2ccccc2)c2cc(Br)ccc2[nH]c1=O`, for which the response is -0.61% (inactive).

For `O=C(/C=C/c1ccco1)NC(=S)Nc1ccccc1Br`, the response is 12.9% (inactive).

Consider `CCCOc1ccc(C2c3c(oc4cc(C)c(C)cc4c3=O)C(=O)N2CCCN2CCOCC2)cc1` (configuration not stated), for which the response is -4.95% (inactive).

For `COc1cccc(Cn2cc(/C=N/NC(=O)c3cc(O)cc(O)c3)c3ccccc32)c1`, the response is 3.63% (inactive).

As to `CCCCCc1ccc(-c2ccc(C(=O)O)cc2)nc1`, the response was -1.17% (inactive).

Regarding `NC[C@H](Cc1ccccc1)NCCc1cc(C(F)(F)F)cc(C(F)(F)F)c1`, the response was 19% (inactive).

Turning to `O=S(=O)(Nc1ccc2[nH]ncc2c1)c1ccccc1Cl`, the response is 60.7% (active).

With `O=C(CN1C(=O)C2C3C=CC(C3)C2C1=O)NCC1COc2ccccc2O1` (configuration not stated), the response is 1.48% (inactive).

Consider `COc1ccc(CCC(=O)c2ccc(OC)cc2)cc1`, for which the response is -1.6% (inactive).

Take `O=C(COc1ccccc1F)Nc1nc(-c2ccccn2)cs1`: the response was -6.34% (inactive).

With `CCN(CC(=O)Nc1ccccc1C(F)(F)F)C(=O)CSCc1c(C)noc1C`, the response was -3.25% (inactive).

For the molecule `CCOC(=O)C1CCCN(C(=O)/C=C/c2ccc(OC)cc2)C1` (configuration not stated), the response is 0.35% (inactive).

For the molecule `Cc1ccc(CNC(=O)CCC(=O)N2CC(C)Sc3ccccc32)cc1` (configuration not stated), the response is -5.01% (inactive).

As for `CCN1CCC2(CC1)N=C(c1ccc(F)cc1)C(=S)N2C(=O)c1ccc(C)cc1`, the response is 85.6% (active).

`Cc1ccc(N2C(=O)CC(N3CCSCC3)C2=O)c(C)c1` (configuration not stated): the response is -0.71% (inactive).

Take `CCOC(=O)[C@H]1[C@H]2COc3ccc(OC)cc3[C@@H]2N2C(=O)c3ccc(F)cc3NC(=O)[C@@]12C`: the response was -0.05% (inactive).

Source of the values: PubChem BioAssay AID504454 (NMMLSC, 2011).
